Compound activity as filed in PubChem.
HPGD block: HPGD (human) dehydrogenase inhibition; P15428; purified HPGD, NADH fluorescence kinetic, PGE2 substrate; Potency, µM, for the others: at the top dose activity change, negative = inhibition, most hits filed as inhibitors; hit rate 4.3% among 150,000; active = well fitted inhibition curve with a large enough effect, not every such curve was filed as active; inconclusive = small, poorly fitted or top-dose-only effect, or another doubt; inactive = no such curve, though single readings can be large or run the other way; also: potency is read from the fitted curve at half-maximal effect
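NADH formation kinetics: reaction with 30 uM PGE2 and 1 mM NAD+ (final), 20 nM enzyme, Tris-HCl pH 8 with Tween 20, after 15 min compound preincubation at room temperature. Fluorescence change, last versus first of five reads.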
IMPase cell inh: membrane-permeable compound that blocks inositol monophosphatase; P97697; CHO-M1 cells, IP1 accumulation, HTRF TR-FRET ratio; inhibition (IP1 accumulation), % at 46.1 µM; 120,000 tested, under 10 active; AID 901; active = well fitted curve in the direction sought with a large enough effect in the signal ratio, not every such curve was filed as active; inconclusive = small, poorly fitted or top-dose-only effect, or a change in a side signal; inactive = no such curve, though single readings can be large or run the other way; the % refers to the signal ratio;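 also: cells stimulated with carbachol in lithium chloride buffer; plate controls were DMSO basal wells for no effect and reference inhibitor wells for full effect; higher means more IMPase inhibition seen as more IP1 and lower FRET ratio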
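CHO-M1, 2000 cells/well, cultured 16–30 h; cpd up to 46 uM; carbachol (50 uM solution, stimulation buffer w/ 50 mM LiCl, pH 7.4), 30 min 37C; IP-One TR-FRET, 10 min RT; Ex 320/Em 665, 620; Hill-fit AC50.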
PNC assembly inh: blocks assembly of the perinucleolar compartment; PC3M PTB-GFP, PNC prevalence imaging, 16 h; stronger effect = lower value; activity change (PNC), negative = inhibition, % at 10 µM; hit rate 3.1% among 140,000;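 active = readout at or below -70, meaning at least 70% loss of cells showing the perinucleolar compartment, a nuclear body marking cancer cells; inconclusive = readout between -30 and a set limit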;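 also: plate controls were DMSO wells for no effect and camptothecin positive control wells for full effect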
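PC3M cells stably expressing PTB-GFP, 750–1000 cells/well, treated 16 h at 37 °C with compound (23 nl of library stock), in duplicate. After paraformaldehyde fixation and Hoechst stain, imaged at 20x; PNC prevalence scored by image analysis.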
IMPase Li cell: cell-permeable IMPase inhibitors with lithium potentiation | CHO-M1 cells, IP1 TR-FRET (IP-One), carbachol + lithium | Potency, µM (series often up to 59.4 µM), without a hit: top-dose activity, negative = IMPase inhibition, most hits filed as inhibitors | hit rate 0.35% among 210,000 | AID 1457;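 also: IP1 builds up when IMPase is blocked and the TR-FRET signal falls; potency is read from the fitted curve at half-maximal effect; plate controls were basal vehicle for no effect and high inhibitor control for full effect; nearly all actives have a fitted effect of over 50% in size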
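Concentration–response in CHO-M1 cells, lithium-potentiated; 30 min at 37C. IP1 detected by competitive TR-FRET after 10 min lysis at RT. Hill-fitted AC50.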
ALOX15B inhib: blocks human 15-lipoxygenase 2 activity. O15296. purified 15hLO-2, xylenol orange hydroperoxide absorbance. Potency, µM (doses to about 57.1 µM), without a hit: at the highest dose activity change, negative = inhibition, hits mostly inhibitors. hit rate 0.56% among 110,000. AID 881; also: potency is read from the fitted curve at half-maximal effect; nearly all actives have a fitted effect of over 60% in size
Target sequence (O15296 whole entry, looked up): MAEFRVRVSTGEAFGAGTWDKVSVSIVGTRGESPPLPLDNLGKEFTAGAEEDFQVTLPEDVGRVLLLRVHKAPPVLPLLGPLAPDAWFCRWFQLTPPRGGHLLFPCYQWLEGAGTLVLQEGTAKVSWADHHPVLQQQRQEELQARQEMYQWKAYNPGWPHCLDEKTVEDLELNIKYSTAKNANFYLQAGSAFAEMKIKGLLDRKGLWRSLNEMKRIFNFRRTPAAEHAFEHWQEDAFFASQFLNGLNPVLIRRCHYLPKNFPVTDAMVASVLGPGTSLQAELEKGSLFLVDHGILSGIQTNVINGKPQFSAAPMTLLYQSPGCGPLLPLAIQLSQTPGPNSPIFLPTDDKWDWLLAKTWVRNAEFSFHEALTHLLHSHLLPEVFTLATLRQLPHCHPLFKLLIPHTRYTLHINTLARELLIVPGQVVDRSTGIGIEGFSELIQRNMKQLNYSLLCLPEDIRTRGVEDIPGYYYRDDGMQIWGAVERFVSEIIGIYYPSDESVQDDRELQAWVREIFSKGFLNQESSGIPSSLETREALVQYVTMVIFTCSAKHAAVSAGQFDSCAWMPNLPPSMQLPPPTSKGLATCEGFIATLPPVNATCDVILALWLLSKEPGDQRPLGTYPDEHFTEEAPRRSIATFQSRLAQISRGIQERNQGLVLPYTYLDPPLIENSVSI
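Purified human 15hLO-2 (50 nM final) preincubated with compounds 15 min at room temperature in 25 mM Hepes pH 7.5, 0.01% Triton X-100, then 45 uM arachidonic acid added for 90 min; hydroperoxide detected via ferrous/xylenol orange, 573/405 nm absorbance ratio.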
12-hLO inh: blocks human 12-lipoxygenase activity | P18054 | hit rate 0.12% among 150,000 | purified 12-hLO, xylenol orange hydroperoxide absorbance | Potency, µM (highest dose often 57.1 µM), without a hit: top-dose activity change, negative = inhibition, actives largely listed as inhibitors | AID 1452; also: potency is read from the fitted curve at half-maximal effect; nearly all actives have a fitted effect of over 55% in size
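150 nM 12hLO, 25 mM Hepes pH 7.0 + 0.01% Triton X-100; cpd preinc 15 min RT; 40 uM arachidonic acid, 30 min RT; Fe-XO 30 min; A573/A405 ratio as read-out.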
* = called active by the depositor; ? = inconclusive; . = no result shown; [ ] = remark or other dose. In the library only some 5.3% were active in any assay of this set; here they are far more common. Unless noted, calls follow the shape of the dose curve; as a rule, active = well fitted curve in the direction sought with a large enough effect; inconclusive = small, poorly fitted or top-dose-only effect, or another doubt; inactive = no such curve, though single readings can be large; an effect the other way counts as inactive or inconclusive. Unless noted, % is scaled to controls: 0 for no effect and ±100 for the full control effect.

SMILES	HPGD block	IMPase cell inh	PNC assembly inh	IMPase Li cell	ALOX15B inhib	12-hLO inh
Cc1ccc(C)c(S(=O)(=O)N(C(=O)c2ccncc2)c2ccc(OC(=O)c3ccncc3)cc2)c1	.	.	.	5%	.	.
CC(=O)Oc1ccc2c(=O)c(N3C(=O)c4ccccc4C3=O)c(C)oc2c1	25µM*	.	-91*	-8%	.	-3%
Cc1cc(C)c2nc(Cl)c(CN(Cc3ccco3)C(=O)Nc3ccccc3C)cc2c1	?	10	-90*	7%	3%	-1%
COC(=O)CSc1nnc(-c2ccc(NS(=O)(=O)c3ccccc3)cc2)o1	18µM*	0	-9	-2%[38.3 µM]	3%	-2%
Cc1cc(C)c(S(=O)(=O)N2CCCCC2)c(C)c1N(C)S(=O)(=O)c1ccc(Cl)cc1	-8%	7	-16	20%	.	-2%
Cc1ccc(CNC(=O)c2ccccc2NC(=O)CSc2nnnn2C)cc1	5%	3	?	4%[38.3 µM]	-5%	-5%
CCOC(=O)CSc1cn2c(n1)CCC2	?	5	-100*	1%	.	0%
CCOC(=O)C1=C(CSc2nc(C)ccc2C#N)OC(N)=C(C#N)C1c1cccc(OC)c1OC (configuration not stated)	-8%	-8	?	11%[38.3 µM]	0%	-14%
O=C(c1csc2ccccc12)N1CCCCCC1	0.013µM*	5	3	-5%[38.3 µM]	-3%	-5%
COc1cccc(-n2nnc3c(=O)n(CC(=O)N4CCCCC4)cnc32)c1	?	5	4	12%[38.3 µM]	-2%	1%
CN(C)S(=O)(=O)n1cnc(-c2ccccc2)c1-c1ccccc1	-7%	2	-117*	25%[38.3 µM]	4%	-3%
N#Cc1cc(-c2ccccc2)nc(Oc2ccccc2)n1	?	4	-24	7%	.	-4%
Oc1c(Cl)cc(Cl)cc1CNn1cnnc1	.	.	.	2%	.	.
Cc1c(C(=O)C(=O)N2CCCc3ccccc32)c2ccccc2n1C	-14%	6	?	17%	.	-2%
COc1ccc(CNC(=O)c2ccccc2SC)cc1	6.3µM*	-5	5	5%[38.3 µM]	-4%	9%
Cc1ccc(C)c(-n2c(SCC(N)=O)nnc2-c2ccccn2)c1	-8%	-9	43	-12%[38.3 µM]	9%	-2%
Cc1nc2cc(C(=O)O)ccc2n1C1CCCCC1	-7%	-10	-100*	3%	.	-4%
Cn1c(N)c(C(=O)COC(=O)c2ccc(Cl)c(S(=O)(=O)N3CCCCC3)c2)c(=O)n(C)c1=O	16µM*	.	67	5%	.	0%
O=C(NC1CCN(Cc2ccccc2)C1)c1ccc(Cc2nc3ccccc3[nH]2)cc1 (configuration not stated)	-5%	.	.	.	.	3%
CCOC(=O)c1nnn(-c2nonc2N)c1-c1ccc(OC)cc1	-10%	4	-22	6%[38.3 µM]	-1%	-4%
O=C(CN1C(=O)CC(c2ccccc2)S(=O)(=O)c2ccccc21)N1CCCCC1 (configuration not stated)	.	.	.	-11%	.	.
N#CCCn1cnc2c1NC=NC2Cl (configuration not stated)	-5%	.	.	-3%	.	.
COc1ccc(C)cc1Nc1cc(C)nc2ncnn12	5µM*	.	?	4%	.	0%
O=C(CCCOc1ccc(Cl)cc1)N1CCCCCC1	2.2µM*	8	-99*	52%[38.3 µM]	-3%	-2%
CCOC(=O)c1sc2nc(N3CCOCC3)c3c(c2c1N)CCC3	?	-9	-96*	-7%[38.3 µM]	11%	-2%
SMILES	HPGD block	IMPase cell inh	PNC assembly inh	IMPase Li cell	ALOX15B inhib	12-hLO inh
Cc1ccc(NC(=O)c2cc(N3C(=O)CCC3=O)ccc2N2CCOCC2)cc1	.	.	.	10%	.	.
COc1ccc(N(C(=O)Cc2cccs2)C(C(=O)NC2CCCCC2)c2cccn2C)cc1OC (configuration not stated)	-2%	.	-116*	2%	.	-2%
CC(C)(C)c1ccc(S(=O)(=O)N(CCCN2CCOCC2)Cc2cccs2)cc1	25µM*	.	?	-3%	.	-22%
COC(=O)CS	-6%	.	.	-10%	-3%	-3%
NC(=O)CSc1ncnc2c1oc1ccccc12	-29%	?	24	13µM*	1%	-2%
O=C(NCCn1cccc1)c1cccc2ccccc12	32µM*	-13	12	-5%[38.3 µM]	-6%	-1%
Cn1c(NCc2ccccc2)cc(=O)n(C)c1=O	?	6	?	20%[38.3 µM]	-1%	-3%
COc1cccc(C(=O)Nc2c(C(N)=O)oc3ccccc23)c1	?	-8	-11	29%[38.3 µM]	-2%	-8%
CCN1CCN(CC(=O)Nc2ccc(Cl)c(S(=O)(=O)N(C)C)c2)CC1	.	.	.	15%	.	.
O=c1[nH]c2cc3c(cc2cc1CN(CC1CCCO1)S(=O)(=O)c1ccc(Cl)cc1)OCCO3 (configuration not stated)	?	-10	?	5%[38.3 µM]	3%	5%
Cc1ccccc1-c1ccc2ncnc(N3CCOCC3)c2c1	.	.	.	14%	34%	.
COc1ccc(NS(=O)(=O)c2cccc(C(=O)N/N=C(\C)c3ccncc3)c2)cc1	-16%	.	-91*	8%	.	-5%
Nc1c(-c2ccccc2)cnc2cc(-c3ccccc3)nn12	.	.	.	12%	.	.
O=C(N1CCOCC1)n1cnc2ccccc21	-9%	-5	-100*	2%	.	6%
Cc1cc(C)c2c(N)c(C(=O)N3CCCCCC3)sc2n1	1.6µM*	-9	20	21%[38.3 µM]	-17%	2%
NS(=O)(=O)c1ccc(CCNC(=O)CSc2nc3ccccc3c(=O)n2CCC(=O)N2CCCCC2)cc1	.	.	.	0%	.	.
CCn1c(C(=O)NCc2cccnc2)cc2sc(Cl)cc21	16µM*	-4	43	0%	38%	28%
C(=N\Nc1nc2ccccc2[nH]1)/C1CCCCC1	.	.	.	14%	.	.
O=C1COc2ccc(C(=O)COC(=O)CNC(=O)C3CCCCC3)cc2N1	.	.	.	4%	.	.
CCCn1c(CN(C)Cc2ccccc2)nc2c1c(=O)n(C)c(=O)n2C	-12%	-8	-22	7%	.	1%
CCOc1ccccc1N(CC(=O)Nc1ccc2c(c1)OCO2)S(C)(=O)=O	-10%	7	9	-4%[38.3 µM]	3%	-6%
Cc1cccc2cc3c(N)c(C#N)sc3nc12	-7%	0	?	-20%[38.3 µM]	-3%	-17%
Cn1c(C(=O)NCC2CCCO2)cc2oc3ccccc3c21 (configuration not stated)	1.4µM*	-2	-6	10%[38.3 µM]	-9%	-5%
CC(C)N(C(=O)c1sc2cc([N+](=O)[O-])ccc2c1Cl)C(C)C	28µM*	-3	17	10%[38.3 µM]	-2%	0%
Cc1ccc(NC(=O)Cc2ncc(C(F)(F)F)cc2Cl)cc1Cl	-11%	3	27	-1%[38.3 µM]	-11%	4%
